The assay deals with Tumor susceptibility gene 101 protein (Homo sapiens) (UniProt Q99816). As to the kind of experiment: qHTS Assay for Iinhibitors of HIV-1 Budding by Blocking the Interaction of PTAP/TSG101: Hit Validation in TR assay. The method, boiled down:
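Fluorescence polarization: Tsg101 binding domain (10 uM final) with Texas Red-labelled PTAP peptide (50 nM final) in HEPES pH 7.5, 0.15 M NaCl, Tween 20, EDTA, TCEP; 20 min binding at room temperature after compound addition.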
On the technique in general: Quantitative high-throughput screening tests each substance at several concentrations.

The source of these data is PubChem BioAssay AID651599 (National Center for Advancing Translational Sciences (NCATS), 2012).

Results filed as inconclusive are left out. Entries that show only a call come without a potency. Calls of active or inactive are those of the source. The call rests on the fitted dose curve; in most records, active means well fitted inhibition curve with a large enough effect; inconclusive means small, poorly fitted or top-dose-only effect; inactive means no such curve, though single readings can be large or run the other way.
Potency means the concentration at half of the fitted maximal effect.

Tumor susceptibility gene 101 protein (Homo sapiens), sequence (Q99816 whole entry, looked up, the tested form may be a part): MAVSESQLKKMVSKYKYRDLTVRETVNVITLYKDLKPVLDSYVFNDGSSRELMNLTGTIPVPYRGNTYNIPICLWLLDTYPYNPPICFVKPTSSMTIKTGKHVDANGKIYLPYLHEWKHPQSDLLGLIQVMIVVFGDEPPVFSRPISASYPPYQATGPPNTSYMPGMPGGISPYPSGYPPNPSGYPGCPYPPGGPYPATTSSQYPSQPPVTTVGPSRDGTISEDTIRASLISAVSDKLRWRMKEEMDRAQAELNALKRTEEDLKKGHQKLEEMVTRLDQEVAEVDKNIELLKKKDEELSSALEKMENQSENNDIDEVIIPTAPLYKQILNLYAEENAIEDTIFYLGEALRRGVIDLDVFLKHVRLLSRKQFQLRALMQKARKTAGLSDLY

Turning to `Cc1cc(=O)oc(C)c1C(=O)Nc1ccc2ncccc2c1`, the Potency result is “inactive”.
To `Cc1ccc(-c2cccc(NC(=O)C3C4C=CC(C4)C3C(=O)O)c2)o1` (stereo unspecified) belongs “inactive”; to `CN1CC=C2C(C#N)=C(N)C(C#N)(C#N)C(Cc3ccccc3)C2C1` (stereo unspecified), “inactive”; to `O=C(O)c1ccccc1-c1ccc(/C=C/c2cc(C(F)(F)F)[nH]c(=O)n2)o1`, “inactive”.
Consider `Cc1cc2nc3c(=O)n(Cc4ccccc4)c(=O)[nH]c3nc2cc1N`, for which the Potency entry was “inactive”.
To `CCCN(CCC)S(=O)(=O)c1ccc(C(=O)OCCN2C(=O)c3cccc4c(N5CCOCC5)ccc(c34)C2=O)cc1` belongs “inactive”.
To `CCN1C(=O)c2cccc3c(N)ccc(c23)C1=O` belongs “inactive”.
As for `O=C(N/N=C/c1ccccc1Cl)c1[nH]c2ccc(Br)cc2c1-c1ccccc1`, the Potency entry was “inactive”.
To `COc1cccc2c1C(=O)c1c(O)c3c(c(O)c1C2=O)C[C@@](O)(C(=O)CO)C[C@@H]3OC1CC(N)C(O)C(C)O1` (stereo partly specified) belongs “inactive”; to `CCCNc1c(F)c(F)c2c(C)c3ccccc3nc2c1F`, “inactive”.
For the compound `Nc1c(C(=O)Nc2ccccc2F)sc2nc(Cc3ccccc3)cc(C(F)(F)F)c12`, the Potency result was “inactive”.
To `CCN(CC)c1ccc2c(-c3ccc(S(=O)(=O)O)cc3S(=O)(=O)[O-])c3ccc(=[N+](CC)CC)cc-3oc2c1` belongs 0.13 µM (active).
`CCCn1c(O)c(N=Nc2ccc3ccccc3n2)c2ccccc21`: the Potency result is “inactive”.
To `C=CCn1c(=N)c(S(=O)(=O)c2ccc(C)c(C)c2)cc2c(=O)n3ccccc3nc21` belongs “inactive”.
Take `Nc1ccc(-c2c3ccc(=O)cc-3oc3cc(O)ccc23)cc1C(=O)O`: the Potency was 36.6 µM (active).
To `COc1ccccc1NC(=O)C(C)OC(=O)C1CC(=O)N(c2ccc3c(c2)OCCO3)C1` (stereo unspecified) belongs “inactive”.
As to `Brc1ccc(C2=CC(c3cccs3)n3ncnc3N2)cc1` (stereo unspecified), the Potency entry is “inactive”.
With `CCCCCCn1c(=O)[nH]c2nc3cc(N)c(C)cc3nc2c1=O`, the Potency entry was “inactive”.
To `Fc1ccc(C2=CC(c3ccco3)n3ncnc3N2)cc1` (stereo unspecified) belongs “inactive”.
To `Cc1cc[n+](-c2[nH]c(=O)sc2/C=N/NC([S-])=Nc2ccccc2)cc1C` belongs “inactive”; to `O=C(O)c1cc(O)c2c(c1)C(=O)c1cccc(O)c1C2=O`, “inactive”; to `O=C1c2cccc3c(O)ccc(c23)C(=O)N1Cc1ccco1`, “inactive”.
To `CCNc1ccc2noc3c2c1C(=O)c1ccccc1-3` belongs “inactive”; to `CSC1=NSC2=NC(=O)/C(=C/c3coc4ccccc4c3=O)C(=N)N12`, “inactive”; to `CCCCNC(=O)C(C#N)c1nc2ccccc2nc1N1CCN(Cc2ccc3c(c2)OCO3)CC1` (stereo unspecified), “inactive”.
Turning to `CN(C)CCCN1C(=O)c2cccc3c(Br)ccc(c23)C1=O`, the Potency result was “inactive”.
To `COc1ccccc1Nc1nc2ccc(C)cc2cc1C#N` belongs “inactive”.
Turning to `C=CCn1c(=O)/c(=C/c2ccc(C)o2)s/c1=C(/C#N)C(=O)c1ccccc1`, the Potency entry is “inactive”.
To `CCN(CC)c1ccc(/C=C(\C#N)C(=O)c2ccc(Br)cc2)cc1` belongs “inactive”; to `O=c1oc2ccccc2nc1/C=C(\O)c1ccc(Br)cc1`, “inactive”.
To `COC(=O)c1c(NC(=O)CC2Nc3cc(C)c(C)cc3NC2=O)sc(C)c1C` (stereo unspecified) belongs 2.91 µM (active).
To `Cc1ccc(Nc2ccc([N+](=O)[O-])ccc2=O)cc1` belongs “inactive”; to `Cn1c2ccc(F)cc2c2nc3ccccc3nc21`, “inactive”; to `Cc1cc(=O)oc2ccc(OC(=O)CN3C(=O)c4cccc([N+](=O)[O-])c4C3=O)cc12`, “inactive”.
With `Cc1cc[n+](-c2[nH]c(=O)sc2/C=N/N=C(\[O-])c2ccccc2)cc1C`, the Potency entry is “inactive”.
To `O=C(NCc1cccc(F)c1)c1cccc2c1C(=O)c1ccc(N3CCCC3)cc1S2(=O)=O` belongs “inactive”; to `Cc1ccc(CSc2nnc3c(n2)OC2(Nc4ccccc4-3)C(=O)Nc3ccc(F)cc32)cc1` (stereo unspecified), “inactive”.
On to `COc1ccc(C2=CC(c3ccco3)n3ncnc3N2)cc1` (stereo unspecified), for which the Potency result was “inactive”.
For `CCN(CC)c1ccc2cc(S(=O)(=O)c3ccc(Cl)cc3)c(=O)oc2c1`, the Potency entry is “inactive”.
`COC(=O)C[C@H]1c2cc(F)ccc2S(=O)(=O)N1c1ccccc1`: the Potency result was “inactive”.
To `CC(=O)N/N=C/c1cc(C(C)C)cc(/C=N/NC(C)=O)c1O` belongs “inactive”.
For the compound `CCC1CCCCN1C(=O)c1cc2cc(Br)ccc2oc1=O` (stereo unspecified), the Potency result was “inactive”.
`Clc1ccc(-c2nnc3sc(-c4ccc(Br)o4)nn23)cc1`: the Potency entry is “inactive”.
For the compound `CCC(=O)Nc1ccc(NC(=O)C23CC4CC(CC(C4)C2)C3)cn1`, the Potency result is “inactive”.
To `CCCN1C(=O)/C(=C/C=C2\N(CC)c3ccccc3C2(C)C)SC1=S` belongs “inactive”.
With `CCN(CC)c1ccc2cc(-c3nnc(-c4ccncc4)o3)c(=O)oc2c1`, the Potency entry is “inactive”.
